In the library only some 2.3% were active in any assay of this set; here they are far more common.
M1 ag: human M1 muscarinic receptor agonism | 0.33% of 360,000 active | activation, % at 3 µM | CHO-K1 hM1, Fluo-8 calcium fluorescence, agonist mode; 0% DMSO, 100% acetylcholine EC100 | AID 588814;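 active = activation above the run's mean compound activation plus 3 SD, cut at about 16% in these data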;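 note: peak over basal fluorescence ratio within a 140 s kinetic read after compound addition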
Target sequence (P11229 whole entry, looked up): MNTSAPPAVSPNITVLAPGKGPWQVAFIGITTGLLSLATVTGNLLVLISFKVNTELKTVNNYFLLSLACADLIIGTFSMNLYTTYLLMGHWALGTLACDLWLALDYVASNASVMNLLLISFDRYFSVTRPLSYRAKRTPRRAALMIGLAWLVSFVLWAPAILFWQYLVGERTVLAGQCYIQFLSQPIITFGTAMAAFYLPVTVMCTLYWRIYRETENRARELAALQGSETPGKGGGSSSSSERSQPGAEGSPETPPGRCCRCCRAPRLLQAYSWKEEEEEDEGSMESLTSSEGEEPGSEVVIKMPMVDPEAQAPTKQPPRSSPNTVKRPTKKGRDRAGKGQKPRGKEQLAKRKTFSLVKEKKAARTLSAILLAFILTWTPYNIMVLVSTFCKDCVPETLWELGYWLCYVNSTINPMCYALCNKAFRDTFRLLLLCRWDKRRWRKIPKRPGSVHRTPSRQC
M1 PAM: human CHRM1 positive allosteric modulation; P11229; CHO-K1 hM1, Fluo-8 calcium fluorescence, ACh EC20; 0% = ACh EC20, 100% = maximal ACh; activation, % at 3 µM; 0.088% of 360,000 active; AID 588819; in the data active = activation above about 19%, passing the limit was not always enough
CHO-K1 Ca antag: counter-screen for M1 antagonists: effect in parental CHO-K1 cells; inhibition, % at 3 µM; ATP-induced calcium, Fluo-8 fluorescence; 0.6% of 360,000 active; AID 602250;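 active = inhibition above a per-plate cutoff, the plate's mean sample inhibition plus 3 SD, cut at about 24% in these data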;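 note: 0% = DMSO plus EC80 ATP and 100% = DMSO alone without ATP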
M1 ag parental: M1 agonist counterscreen hit in parental CHO-K1 cells; Fluo-8 calcium fluorescence; scaled to maximal ATP response, vehicle zero; AID 602248; 0.48% of 360,000 active; activation, % at 3 µM; in the data active = activation above about 15%;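 note: untransfected CHO-K1 host cells lacking M1 receptor as counterscreen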
CHO-K1 Ca PAM: M1 PAM counterscreen hit in parental CHO-K1 cells. ATP EC20, Fluo-8 calcium fluorescence; 0% at ATP EC20, 100% at ATP max. activation, % at 3 µM. 0.02% of 360,000 active. AID 602247;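 active = activation above the run cutoff, the mean activation of all test compounds plus 3 SD, cut at about 40% in these data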;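 note: peak over basal fluorescence ratio in a 140 s read after ATP addition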
M1 antag: antagonists of human M1 muscarinic receptor. AID 588852. inhibition, % at 3 µM. P11229. CHO-K1 hM1, Fluo-8 calcium fluorescence, ACh EC80 antagonist. 1.3% of 360,000 active;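 active = percent inhibition above its own plate's cutoff, namely the mean of that plate's compound wells plus 3 SD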;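 note: peak over basal fluorescence ratio during 140 s after agonist addition; 0% = ACh EC80 plus DMSO and 100% = DMSO alone without agonist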
Starred values were filed as active, the others as inactive; . = no result given.

SMILES	M1 ag	M1 PAM	CHO-K1 Ca antag	M1 ag parental	CHO-K1 Ca PAM	M1 antag
C[C@H]1CN([C@@H](C)CO)C(=O)c2cc(-c3cccc(C#N)c3)cnc2O[C@H]1CN(C)C(=O)c1ccccn1	-4.6	-2.1	-6.5	0.4	15.5	5.4
O=C(NC1CCCCC1)C1COc2ccccc2O1 (stereo unspecified)	-7.3	-25.7	-3.2	0.5	3.4	45.9*
CCO[C@@H]1OC(C(=O)NCc2ccccc2)=C[C@H](c2ccc3c(c2)OCO3)[C@H]1CCCO	-9.6	-8.1	5.7	0.0	-8.6	10.1
CN1\C(=C/C=C/C=C/C=[N+](C)C)C(C)(C)c2ccccc21	52.6*	-20.1	14.2	25.7*	-4.4	47.0*
Cc1c(C(=O)OCC(=O)N2C(C)CCCC2C)oc2ccccc12 (stereo unspecified)	-5.5	3.9	6.1	0.8	-0.5	-11.6
COc1ccc([C@H]2C[C@H](O)[C@@H](n3cc(-c4ccc(F)cc4)nn3)CN2C(=O)c2cccs2)cc1	-0.8	-10.5	6.5	0.6	6.0	19.7
COc1cc2sc3ccc(C#CC4(O)CCCCC4)cc3c(=O)c2cc1OC	-9.6	-9.3	-8.2	-0.1	8.3	8.1
COc1ccc(NC(=O)C/C(C)=N/NC(=O)c2ccccn2)c(OC)c1	-4.0	-7.5	-5.2	0.3	1.0	15.1
O=C(NCc1ccccc1)c1ccc(CN2CCC(Cc3ccccc3)CC2)cc1	3.8	-16.8	17.0	26.8*	8.5	24.9
COc1ncnc2c1ncn2CCCN1CCN(Cc2ccc(C)cc2)CC1	-11.0	-16.4	9.1	0.1	9.7	28.1*
Cc1c(CC(=O)N[C@@H](C)C(=O)O)c(=O)oc2c(C)c3occ(-c4ccccc4)c3cc12	-0.8	31.4*	-8.6	-0.4	15.3	-25.5
COc1ccc(C(=O)N2c3ccc(F)cc3CCC2C)cc1OC (stereo unspecified)	-4.5	-3.8	15.5	0.1	-5.8	7.3
CC(OC(=O)C1CC(=O)N(Cc2ccco2)C1)C(=O)Nc1cccc(C#N)c1 (stereo unspecified)	-7.2	2.6	-1.4	0.8	-8.3	-2.1
CC1(C(=O)NC2CCCC2)CCC(=O)N1CCOc1ccccc1 (stereo unspecified)	-2.2	3.9	28.4*	0.1	3.2	5.7
Fc1ccc(OCCOCCN2CCCC2)cc1	-5.9	0.3	-2.4	0.8	-0.2	-5.1
COc1ccc(-c2[nH]ncc2CN2CCCC(C(=O)c3cccc(OC)c3)C2)cc1 (stereo unspecified)	-13.3	-18.1	-10.1	0.7	-3.8	10.8
Cc1ccc(C(=O)NCC(=O)OCc2cccc(Br)c2)cc1	-5.5	8.2	-0.9	0.3	12.3	-8.4
O=C(NCc1ccncc1)c1nc(-c2ccc(C(F)(F)F)cc2)no1	-1.0	-10.2	10.1	6.9	3.9	4.0
CCN1CCN(c2ccc(NC(=O)c3cccc(F)c3)cc2Cl)CC1	-7.8	-24.6	3.2	4.2	-0.2	53.8*
COc1cccc(NC(=O)N(C)C[C@H]2Oc3cc(Br)ccc3S(=O)(=O)N([C@H](C)CO)C[C@H]2C)c1	-3.5	-12.2	27.8*	0.3	-7.1	20.4*
CC1(C(=O)NS(=O)(=O)c2ccc(F)cc2F)CCN1C(=O)Cc1ccc(Cl)cc1Cl (stereo unspecified)	-2.6	-1.1	27.0*	-0.2	-8.8	-0.2
Cn1ccnc1C(=O)c1cc(SCC(=O)N2CCOCC2)nc2ccccc12	-4.5	-5.6	-4.4	0.8	-7.6	22.8
Cc1ccc(C(=O)OCC(=O)c2c[nH]c3ccccc23)cc1S(=O)(=O)N1CCOCC1	1.5	-0.6	-6.8	7.9	3.9	-14.3
CCCc1c(-c2ccc(Cl)cc2)ncn1Cc1ccccc1OC	.	.	2.6	15.6*	8.8	.
CCCCNC(=O)C(NC(=O)c1cccnc1)C(=O)c1ccccc1 (stereo unspecified)	-2.7	5.1	-20.4	0.3	18.1	-33.1
SMILES	M1 ag	M1 PAM	CHO-K1 Ca antag	M1 ag parental	CHO-K1 Ca PAM	M1 antag
CCc1nc(SCC(=O)Nc2cc(OC)ccc2OC)c2c(C)c(C)sc2n1	-6.7	-11.2	-16.0	0.0	-10.5	32.5*
O=C(Nc1cccc(Cl)c1)Nc1cc(S(=O)(=O)N2CCCCC2)ccc1Cl	-2.7	-18.8	38.4*	0.7	-15.4	25.3*
Cc1cccc(C(=O)OCC(=O)N2CCCC2=O)c1O	-3.1	2.8	-4.7	2.2	-4.7	4.3
O=C(CSCC(=O)N1CCCCC1)Nc1nc(-c2ccc(Cl)s2)cs1	0.5	-7.8	14.1	8.9	-4.7	31.1*
COc1ccc(C(CNc2ccc(S(=O)(=O)N3CCN(C)CC3)cc2[N+](=O)[O-])N(C)C)cc1 (stereo unspecified)	-5.8	3.9	-4.0	1.2	4.6	-5.3
Cc1ccc(COn2c(-c3ccc(Cl)cc3Cl)nc3ncccc32)cc1	-5.6	-21.7	-16.3	0.6	10.9	35.0*
COc1ccc(CN2CCN(Cc3cccc(Oc4ccccc4)c3)CC2)c(OC)c1OC	-4.7	-25.7	9.0	9.9	-6.1	44.1*
O=C(Nc1cccc(OC(F)(F)F)c1)C1Cc2c(-c3cccc(F)c3)ccnc2O1 (stereo unspecified)	-3.1	4.5	-1.5	1.1	3.0	-10.6
O=C1C(=O)N(CCCN2CCOCC2)C(c2ccc(Cl)cc2)/C1=C(/O)c1ccc(F)cc1 (stereo unspecified)	-2.3	11.3	8.2	-0.1	-9.2	-16.6
CCCCN(C(C)=O)c1c(N)n(CCC)c(=O)n(CC(=O)Nc2cc(Cl)cc(Cl)c2)c1=O	-5.8	-9.1	-2.0	1.6	3.5	5.0
Nn1c(COc2cccc(Cl)c2)nc2ccccc2c1=O	-6.0	-3.0	1.7	25.3*	11.5	6.5
CCOCCCNC(=O)CN1N=C(c2ccc(C)cc2)CCC1=O	-0.8	8.4	4.5	0.2	-22.3	-10.7
Cc1cccc(NNC(=S)Nc2ccccc2)c1	-3.4	7.5	24.6*	-0.6	-11.4	2.2
CC(C)Oc1cccc(C(=O)NC(=S)Nc2ccc(N3CCN(C)CC3)cc2)c1	-4.0	-27.4	-7.4	4.3	19.1	98.9*
Cc1oc(-c2ccccc2F)nc1CS(=O)(=O)CC(=O)NC1CCCC1	-0.8	-14.0	10.2	6.5	-7.3	33.2*
COc1ccc2c(c1)N(C[C@H](C)CN(C)C)c1ccccc1S2	-7.5	-26.6	-3.2	1.1	0.3	99.1*
O=C(CC[C@H]1O[C@@H](n2cnc3c(NC(=O)c4ccccc4)ncnc32)[C@H](O)[C@@H]1O)NCc1ccco1	2.7	-0.7	2.0	2.4	5.3	-10.6
Nc1nc(N)c(N=O)c(Nc2ccc(Cl)c(Cl)c2)n1	.	.	-34.5	9.3	52.9*	.
c1ccc(C(c2ccccc2)c2noc(CN3CCN(C4CCCC4)CC3)n2)cc1	-13.5	-30.1	-3.6	15.3*	20.9	60.0*
CC1(C)CC(NC(=O)N2c3ccccc3Sc3ccccc32)CC(C)(C)N1	-7.9	-24.1	-7.9	0.9	9.9	49.6*
CCOC(=O)C1CCCN(C2CCN(Cc3nc(Cc4ccccc4)no3)CC2)C1 (stereo unspecified)	17.0*	-8.0	-11.8	0.8	12.7	18.9
COc1ccccc1N1CCN(C(=O)c2oc3c(c2C)C(=O)CC(C)(C)C3)CC1	2.0	-14.0	28.4*	10.0	-25.8	33.7

Assay outcomes from PubChem.
